TDP1 cell CPT = qHTS for Inhibitors of human tyrosyl-DNA phosphodiesterase 1 (TDP1): qHTS in cells in presence of CPT; 12% of 420,000 active; Potency, µM (titrated, usually from 46.2 µM), for the others: top-dose activity change, negative = growth inhibition, most hits filed as inhibitors; chicken DT40 Tdp1-/-;hTDP1 cells + 20 nM CPT, ATP luminescence, 48 h; AID 686979, 2013; note: potency is the fitted concentration of half-maximal effect; nearly all actives have a fitted effect of over 55% in size
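Cell growth measured by CellTiter-Glo luminescence after a minimum 48 h, 37 C compound exposure with 20 nM CPT in Tdp1-knockout DT40 cells stably expressing hTDP1, seeded 400/well; qHTS titration format.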
HT1080NT lethal = qHTS for induction of synthetic lethality in tumor cells producing 2HG: qHTS for the HT-1080-NT fibrosarcoma cell line | HT-1080-NT fibrosarcoma viability, CellTiter-Glo ATP luminescence, 48 h | Potency, µM (highest dose often 46.1 µM), for the others: at the highest dose activity, negative = less viability, usual class: cytotoxic | 1.6% of 360,000 active;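 note: NT is the 2HG producing partner of a matched IDH1 knockdown line; potency is the fitted concentration of half-maximal effect; 0% = DMSO-treated cells and -100% = media-only wells without cells; nearly all actives have a fitted effect of over 55% in size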
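Viability by CellTiter-Glo luminescence after 48 h compound exposure at 37C of HT-1080-NT cells (750/well, RPMI, 5% FBS). % activity scaled between DMSO wells and medium-only wells, then curve-fitted and categorized by curve class.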
HT1080 IDH1KD tx = qHTS for induction of synthetic lethality in tumor cells producing 2HG: qHTS for the HT-1080-IDH1KD cell line. 2% of 360,000 active. HT-1080 IDH1 knockdown viability, ATP luminescence, 48 h. Potency, µM (titrated, usually from 46.1 µM), for inactives: top-dose activity, negative = toxicity, hits mostly cytotoxic;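 note: potency is the fitted concentration of half-maximal effect; 0% = DMSO wells and -100% = cell-free medium wells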
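Cytotoxicity counter-line: IDH1KD HT-1080, 48 h, CellTiter-Glo. Curves classed by r2, magnitude and activity.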
DT40 TDP1 no CPT = qHTS for Inhibitors of human tyrosyl-DNA phosphodiesterase 1 (TDP1): qHTS in cells in absence of CPT. DT40 Tdp1-/- hTDP1 cells, no CPT, ATP luminescence, 48 h. 15% of 420,000 active. Potency, µM (highest dose often 46.2 µM), without a hit: top-dose activity change, negative = growth inhibition, hits mostly inhibitors; note: potency is the fitted concentration of half-maximal effect; nearly all actives have a fitted effect of over 55% in size
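Chicken DT40 Tdp1-/- cells complemented with human TDP1, screened without camptothecin (DMSO vehicle only), 400 cells/well. Compounds pin-transferred, cells incubated at 37 °C for at least 48 hr. Growth read as ATP-dependent luminescence (CellTiter-Glo, 30 min at RT).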
IL1B secr inh = qHTS for Inhibitors of Inflammasome Signaling: IL-1-beta AlphaLISA Primary Screen | THP-1 LPS/ATP IL-1B secretion, AlphaLISA, 16 h; active compounds read low | activity change, % at 57.5 µM | 4.7% of 360,000 active; in the data active = activity change below about -50%; inconclusive = mostly about -30% to -49%
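THP-1 cells pretreated 1 hr with compounds (up to 57.5 uM final), then stimulated with LPS (250 ng/mL final) plus ATP (1.25 mM final); secreted IL-1B measured by AlphaLISA after 16 hr, decreased signal indicating inhibition.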
* marks the source's active call; other numbers are inactive results; ? = inconclusive; . = not tested or not shown; [ ] = another dose, or the depositor's remark. The list is not random: actives were taken first. Their share in the collection is about 19%. Unless noted, calls come from the whole dose curve; as a rule, active = well fitted curve in the direction sought with a large enough effect; inconclusive = small, poorly fitted or top-dose-only effect, or another doubt; inactive = no such curve, though single readings can be large; an effect the other way counts as inactive or inconclusive. Unless noted, % is set by controls: 0 for no effect and ±100 for the full control effect.

SMILES	TDP1 cell CPT	HT1080NT lethal	HT1080 IDH1KD tx	DT40 TDP1 no CPT	IL1B secr inh
CCOC(=O)/C=c1\s/c(=C\c2ccc3cc(OC)ccc3c2)c(=O)n1CC(=O)NCc1ccc2c(c1)OCO2	6.5µM*	12%	9%	9.2µM*	7
O=C(O)c1ccccc1CSc1nc2ccccc2[nH]1	24%	0%	5%	-2%	-3
CCOc1ccc(Nc2nc(Cc3nnc(SCC(=O)c4ccc(C)c(C)c4)o3)cs2)cc1	29µM*	?	?	16µM*	14
CCOCCOc1cc(NCc2ccccc2)c2ncn(C(C)C)c2c1	?	-24%	-22%	?	39
Cc1cc2oc(C(=O)N(Cc3ccccc3)C3CCS(=O)(=O)C3)c(C)c2cc1C (configuration not stated)	26µM*	-18%	-10%	16µM*	-5
O=C(Nc1sc2c(c1C(=O)O)CCCCC2)c1ccccc1	?	-14%	-23%	?	31
COc1ccccc1/C=C(/NC(=O)c1ccc(Cl)cc1Cl)C(=O)O	-29%	-7%	1%	17%	26
CCOc1cc(N2CCOCC2)c(OCC)cc1NC(=O)c1ccc(S(=O)(=O)N(C)C)cc1	?	-12%	11%	?	-14
CCCCc1c(-c2ccccc2OC)ncn1CCc1cccc(F)c1	16µM*	21µM*	18µM*	21µM*	-16
Cc1cc(C)c2c(=O)n3c(nc2c1)C(Cc1ccccc1)NC(=O)c1cccnc1-3 (configuration not stated)	?	-27%	?	21µM*	-26
Cc1cc(C)n(-c2nc(NCC3CCCO3)c3c4c(sc3n2)COC(C)(C)C4)n1 (configuration not stated)	5.2µM*	0%	-8%	3.7µM*	-51*
Oc1[nH]c2ccccc2c1N=NC(=S)N1CCOCC1	1.6µM*	?	?	1.5µM*	130
CCc1nn(CCCC(=O)N2CCN(c3cc(Cl)ccc3C)CC2)c(=O)c2cc3occc3n12	?	.	.	23µM*	.
CCN(CC)CCNC(=O)c1cnn(-c2nccc(-c3cc4ccccc4o3)n2)c1C	0%[9.04 µM]	.	.	?	.
COc1cccc(CN2C(=O)c3ccccc3Sc3ccc(C(=O)N(C)Cc4ccccc4)cc32)c1	?	.	.	18µM*	.
Cc1cc(C)c(S(=O)(=O)C(C)C)c(=O)[nH]1	-29%	14%	1%	1%	3
CCC(C)(C)C1CCc2[nH]nc(C(=O)NC(C)C)c2C1 (configuration not stated)	?	6%	3%	21µM*	-18
CC(=O)Nc1ccc(CN2CCCC(CCC(=O)NCc3ccccc3F)C2)cc1 (configuration not stated)	5%	0%	1%	2%	-14
COc1cccc(C(C)(O)c2nc(-c3ccc4ccccc4c3)cs2)c1 (configuration not stated)	?	?	?	?	28
CS(=O)(=O)N1CCC(C(=O)Nc2cccc([N+](=O)[O-])c2)CC1	-11%	0%	1%	1%	-10
CCc1cc2cc(C(=O)N3CCN(c4ccccc4)CC3)sc2s1	-14%	10%	10%	?	12
CC(C)NC(=O)[C@@H]1CSC2c3ccccc3C(=O)N21 (some centres not stated)	5%	2%	4%	1%	2
